According to PubChem BioAssay AID1159580 (chemical genetic matrix, 2015):
Out of some 5,500 compounds screened, about 2,000 (36%) were called active. About 18% were inconclusive and are not listed. Rule as the data show it: active = normalized growth mostly below about 0.91 (no sharp cut-off); inconclusive = no clear call, values can overlap the other calls; inactive = mostly above about 0.92. This is one part of the list.

Assay: chemical genetic growth profiling, strain panel (AID 1159580);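 also: tested at 20 µM; growth read once vehicle control cultures reached saturation at 30 °C; 1 = growth at the plate median or of vehicle wells; lower values mean less growth of the strain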
Conditions: growth OD

Measured: normalized growth

CC[C@H]1OC(=O)[C@H](C)[C@@H](O[C@H]2C[C@@](C)(OC)[C@@H](O)[C@H](C)O2)[C@H](C)[C@@H](O[C@@H]2O[C@H](C)C[C@H](N(C)C)[C@H]2O)[C@](C)(OC)C[C@@H](C)C(=O)[C@H](C)[C@@H](O)[C@]1(C)O
inactive: S. cerevisiae deletion strains, locus YAL013W, strain DEP1, active compounds read low 0.992 | S. cerevisiae deletion strains, locus YBR021W, strain FUR4, active compounds read low 1.01 | S. cerevisiae deletion strains, locus YBR229C, strain ROT2, active compounds read low 0.989 | S. cerevisiae deletion strains, locus YCL029C, strain bik1, active compounds read low 0.994 | S. cerevisiae deletion strains, locus YDL035C, strain GPR1, active compounds read low 0.977 | S. cerevisiae deletion strains, locus YDL074C, strain BRE1, active compounds read low 0.949 | S. cerevisiae deletion strains, locus YDL101C, strain DUN1, active compounds read low 0.992 | S. cerevisiae deletion strains, locus YDL134C, strain PPH21, active compounds read low 0.989 | S. cerevisiae deletion strains, locus YDL185W, strain tfp1, active compounds read low 0.994 | S. cerevisiae deletion strains, locus YDL192W, strain arf1, active compounds read low 0.966 | S. cerevisiae deletion strains, locus YDR101C, strain arx1, active compounds read low 0.973 | S. cerevisiae deletion strains, locus YDR150W, strain NUM1, active compounds read low 0.987 | S. cerevisiae deletion strains, locus YDR162C, strain NBP2, active compounds read low 0.974 | S. cerevisiae deletion strains, locus YDR318W, strain mcm21, active compounds read low 0.986 | S. cerevisiae deletion strains, locus YDR388W, active compounds read low 0.986 | S. cerevisiae deletion strains, locus YDR502C, strain sam2, active compounds read low 0.99 | S. cerevisiae deletion strains, locus YEL061C, strain CIN8, active compounds read low 0.985 | S. cerevisiae deletion strains, locus YER110C, active compounds read low 1.04 | S. cerevisiae deletion strains, locus YER155C, strain BEM2, active compounds read low 0.987 | S. cerevisiae deletion strains, locus YER167W, strain BCK2, active compounds read low 0.986 | S. cerevisiae deletion strains, locus YGL078C, strain dbp3, active compounds read low 1.01 | S. cerevisiae deletion strains, locus YGL086W, strain mad1, active compounds read low 0.969 | S. cerevisiae deletion strains, locus YGL248W, strain PDE1, active compounds read low 0.986 | S. cerevisiae deletion strains, locus YGR078C, strain PAC10, active compounds read low 0.991 | S. cerevisiae deletion strains, locus YGR135W, strain pre9, active compounds read low 0.989 | S. cerevisiae deletion strains, locus YGR229C, strain SMI1, active compounds read low 0.963 | S. cerevisiae deletion strains, locus YGR252W, strain gcn5, active compounds read low 0.932 | S. cerevisiae deletion strains, locus YHR030C, strain SLT2, active compounds read low 0.986 | S. cerevisiae deletion strains, locus YHR079C, strain IRE1 (second series), active compounds read low 0.983 | S. cerevisiae deletion strains, locus YHR094C, strain hxt1, active compounds read low 0.982 | S. cerevisiae deletion strains, locus YHR129C, strain ARP1, active compounds read low 0.981 | S. cerevisiae deletion strains, locus YHR200W, strain rpn10, active compounds read low 0.98 | S. cerevisiae deletion strains, locus YIL066C, strain RNR3, active compounds read low 0.985 | S. cerevisiae deletion strains, locus YIL073C, strain SPO22, active compounds read low 0.985 | S. cerevisiae deletion strains, locus YIL125W, strain kgd1, active compounds read low 1.01 | S. cerevisiae deletion strains, locus YIR030C, strain dcg1, active compounds read low 0.999 | S. cerevisiae deletion strains, locus YJL095W, strain BCK1, active compounds read low 0.971 | S. cerevisiae deletion strains, locus YJL134W, strain LCB3, active compounds read low 0.989 | S. cerevisiae deletion strains, locus YJL168C, strain set2, active compounds read low 0.978 | S. cerevisiae deletion strains, locus YJL187C, strain SWE1 (second series), active compounds read low 0.989 | S. cerevisiae deletion strains, locus YJR043C, strain POL32, active compounds read low 0.958 | S. cerevisiae deletion strains, locus YJR075W, strain HOC1, active compounds read low 0.954 | S. cerevisiae deletion strains, locus YKL009W, strain mrt4, active compounds read low 0.997 | S. cerevisiae deletion strains, locus YKL068W, active compounds read low 0.982 | S. cerevisiae deletion strains, locus YKL085W, strain MDH1 (second series), active compounds read low 0.978 | S. cerevisiae deletion strains, locus YKL085W, strain MDH1, active compounds read low 0.978 | S. cerevisiae deletion strains, locus YKL190W, strain CNB1, active compounds read low 0.967 | S. cerevisiae deletion strains, locus YKR001C, strain vps1, active compounds read low 0.999 | S. cerevisiae deletion strains, locus YLR039C, strain RIC1, active compounds read low 0.979 | S. cerevisiae deletion strains, locus YLR058C, strain SHM2, active compounds read low 0.987 | S. cerevisiae deletion strains, locus YLR102C, strain apc9, active compounds read low 0.997 | S. cerevisiae deletion strains, locus YLR262C, strain YPT6, active compounds read low 1.03 | S. cerevisiae deletion strains, locus YLR268W, strain sec22, active compounds read low 0.987 | S. cerevisiae deletion strains, locus YLR330W, strain CHS5, active compounds read low 0.992 | S. cerevisiae deletion strains, locus YLR342W, strain FKS1 (second series), active compounds read low 0.956 | S. cerevisiae deletion strains, locus YLR371W, strain rom2, active compounds read low 0.967 | S. cerevisiae deletion strains, locus YLR418C, strain cdc73, active compounds read low 0.916 | S. cerevisiae deletion strains, locus YML016C, strain PPZ1, active compounds read low 0.986 | S. cerevisiae deletion strains, locus YML032C, strain rad52, active compounds read low 0.971 | S. cerevisiae deletion strains, locus YML124C, strain tub3, active compounds read low 0.983 | S. cerevisiae deletion strains, locus YMR078C, strain ctf18, active compounds read low 1 | S. cerevisiae deletion strains, locus YMR223W, strain ubp8, active compounds read low 0.998 | S. cerevisiae deletion strains, locus YMR263W, strain SAP30, active compounds read low 0.987 | S. cerevisiae deletion strains, locus YMR307W, strain GAS1, active compounds read low 0.789 | S. cerevisiae deletion strains, locus YNL067W, strain RPL9B, active compounds read low 0.983 | S. cerevisiae deletion strains, locus YNL128W, strain TEP1, active compounds read low 0.979 | S. cerevisiae deletion strains, locus YNL153C, strain GIM3, active compounds read low 0.983 | S. cerevisiae deletion strains, locus YNL233W, strain BNI4, active compounds read low 0.982 | S. cerevisiae deletion strains, locus YNL250W, strain rad50, active compounds read low 1 | S. cerevisiae deletion strains, locus YNL271C, strain bni1, active compounds read low 1.01 | S. cerevisiae deletion strains, locus YNL298W, strain CLA4, active compounds read low 1.02 | S. cerevisiae deletion strains, locus YNL307C, strain MCK1, active compounds read low 1 | S. cerevisiae deletion strains, locus YNL322C, strain KRE1, active compounds read low 0.987 | S. cerevisiae deletion strains, locus YNR052C, strain pop2, active compounds read low 0.937 | S. cerevisiae deletion strains, locus YOL006C, strain TOP1, active compounds read low 0.757 | S. cerevisiae deletion strains, locus YOL012C, strain htz1 0.325 | S. cerevisiae deletion strains, locus YOL147C, strain pex11, active compounds read low 0.993 | S. cerevisiae deletion strains, locus YOR061W, strain CKA2, active compounds read low 0.987 | S. cerevisiae deletion strains, locus YOR069W, strain VPS5, active compounds read low 0.98 | S. cerevisiae deletion strains, locus YOR136W, strain idh2, active compounds read low 1.01 | S. cerevisiae deletion strains, locus YOR144C, strain elg1, active compounds read low 0.973 | S. cerevisiae deletion strains, locus YOR184W, strain ser1, active compounds read low 0.991 | S. cerevisiae deletion strains, locus YOR316C, strain cot1, active compounds read low 0.986 | S. cerevisiae deletion strains, locus YPL055C, strain LGE1, active compounds read low 0.962 | S. cerevisiae deletion strains, locus YPL241C, strain CIN2, active compounds read low 0.976 | S. cerevisiae deletion strains, locus YPR119W, strain clb2, active compounds read low 0.975 | S. cerevisiae deletion strains, locus YPR141C, strain kar3, active compounds read low 1.01 | S. cerevisiae deletion strains, locus YPR163C, strain tif3, active compounds read low 0.955 | S. cerevisiae deletion strains, locus YPR167C, strain met16, active compounds read low 0.996 | S. cerevisiae deletion strains, strain wtn01, active compounds read low 0.964 | S. cerevisiae strains, strain wild type, active compounds read low 0.982
